Compound activity (PubChem BioAssay)
Most compounds without a hit are left out; they make up all but 4.3% or so of the library.
dFosB activator: activators of mouse delta FosB homodimer; activation, % at 25 µM; hit rate 0.99% among 340,000; purified delta FosB, TAMRA-CDK5 oligo fluorescence polarization; percent of positive-control signal above neutral wells; AID 493131;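 active = mean activation above about 17%, with every replicate also reaching it, limit read from the data, passing the limit was not always enough; inconclusive = only one of the two conditions met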
Target sequence (P13346 whole entry, looked up): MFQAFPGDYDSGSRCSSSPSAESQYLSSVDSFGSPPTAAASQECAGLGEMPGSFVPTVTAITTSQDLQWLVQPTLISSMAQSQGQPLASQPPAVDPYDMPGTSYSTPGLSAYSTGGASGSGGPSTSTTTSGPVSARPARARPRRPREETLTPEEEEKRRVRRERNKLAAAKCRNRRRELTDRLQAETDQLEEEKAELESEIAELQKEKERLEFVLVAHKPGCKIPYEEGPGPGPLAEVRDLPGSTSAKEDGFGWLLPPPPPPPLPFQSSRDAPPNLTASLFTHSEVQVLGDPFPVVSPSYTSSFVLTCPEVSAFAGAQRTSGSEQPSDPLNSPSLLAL
NR3A LBD binder: NR3A (human) ligand-binding domain modulation; NR3A LBD differential scanning fluorimetry, Tm shift; 0% = protein alone, 100% = glycine-bound protein; Tm shift relative to glycine control, % at 25 µM; hit rate 2.5% among 340,000; AID 1259313;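 active = melting temperature shift of at least 10% of the positive control shift, at one fixed dose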
UBC13 inh: human UBC13 polyubiquitination inhibition | P61088 | UBC13 polyubiquitin chain formation, TR-FRET | inhibition, % at 20 µM | hit rate 0.47% among 330,000 | AID 485273; in the data active = inhibition above about 45%, passing the limit was not always enough; inconclusive = no clear call, values can overlap the other calls
Target sequence (P61088 whole entry, looked up): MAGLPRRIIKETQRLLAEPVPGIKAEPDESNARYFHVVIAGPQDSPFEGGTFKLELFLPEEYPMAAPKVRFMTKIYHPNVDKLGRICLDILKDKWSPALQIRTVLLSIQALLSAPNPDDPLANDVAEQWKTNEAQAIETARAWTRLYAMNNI
NALP1 yeast inh: inhibitors of NALP1 inflammasome in yeast. S. cerevisiae NALP1/ASC/caspase-1 growth, X-gal OD620, 72 h. inhibition, % at 10 µM. hit rate 0.61% among 280,000. AID 2071; in the data active = inhibition mostly above about 24%, no sharp cut-off; inactive = mostly below about 32%
CR mimetic SO: yeast age-related superoxide inhibition as caloric restriction mimetic. S. cerevisiae aged cells, superoxide DHE fluorescence; hits give low values. superoxide response (% of plate mean), % at 10 µM. hit rate 0.18% among 330,000. AID 2690;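 active = superoxide response under a set limit, about three screen SD below normal, cut at about 65% in these data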;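 note: yeast aged for seven days with compound at 30 °C before DHE staining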
Each line names hits and unclear results; the compound was inactive in the other large screens.

CC(NC(=O)c1ccco1)C1CCCO1 (stereo unspecified)	NALP1 yeast inh 44.0
Cc1ccc(C(=O)O)cc1N=Cc1cc(Br)cc(Br)c1O	NALP1 yeast inh 69.5 (no result: UBC13 inh)
COc1ccccc1NC(NC(=O)c1cccnc1)C(Cl)(Cl)Cl (stereo unspecified)	none
Cc1nn2c(-c3ccccc3)c(-c3ccccc3)nc2[nH]c1=O	NR3A LBD binder 20
O=[N+]([O-])c1ccc(N/N=C/c2c[nH]c3ccccc23)c(S(=O)(=O)Nc2ccc(Cl)cc2)c1	NR3A LBD binder 513
Cc1nc2c(C#N)c(-c3ccc(Cl)cc3)ccn2n1	none
CCc1ccc2nc(N(CCCN(C)C)C(=O)c3ccc(S(=O)(=O)N4CCCC4)cc3)sc2c1	none
Cc1nc2n(c(=O)c1CCN1CCC(c3noc4cc(F)ccc34)CC1)CCCC2	NR3A LBD binder 10
O=C(CCN1C(=O)C2C3C=CC(C3)C2C1=O)NC1CCCCC1 (stereo unspecified)	NALP1 yeast inh 36.8
C#CCN(C)CCCOc1ccc(Cl)cc1Cl	NALP1 yeast inh 56
COc1ccc(CCNC(=O)c2cc(S(=O)(=O)N3CCCCC3)ccc2Cl)cc1	NR3A LBD binder 15 (no result: NALP1 yeast inh, CR mimetic SO)
COc1ccccc1C(=O)Nc1ccc(OCC(=O)N2CC(C)OC(C)C2)cc1 (stereo unspecified)	none (no result: NALP1 yeast inh)
Cc1ccc(S(=O)(=O)NC2CCCC2)cc1C	NALP1 yeast inh 39
COc1ccc(C(=O)NCCNC(C)=O)cc1S(=O)(=O)NCc1ccc(Cl)cc1	NALP1 yeast inh 28.2
O=C(N/N=C/c1ccc(OCc2ccccc2)cc1)c1ccco1	NR3A LBD binder 13
COc1ccc(NC(=O)COC(=O)C2CCC2)cc1Cl	NR3A LBD binder 18
CN(CC(=O)Nc1cccc(F)c1)C(=O)c1cn(-c2ccccc2)nc1-c1ccc(Cl)cc1	NR3A LBD binder 27.1 (no result: NALP1 yeast inh)
Oc1ccccc1C1Nc2cccc3cccc(c23)N1	NR3A LBD binder 11.5
O=C(Nc1nnc(C2CC2)s1)C1Cc2ccccc2CN1S(=O)(=O)c1ccccc1F (stereo unspecified)	none
CCCCN(C(=O)C1CC(=O)N(CCc2ccc(OC)c(OC)c2)C1)c1c(N)n(CCCC)c(=O)[nH]c1=O (stereo unspecified)	none (no result: NALP1 yeast inh)
CCOC(=O)N1CCC(NC(=O)CCN2C(=O)C3C4C=CC(C4)C3C2=O)CC1 (stereo unspecified)	none
O=C(c1c[nH]c2ccccc12)C(Cl)c1ccccc1 (stereo unspecified)	NALP1 yeast inh 45
CC(C)c1nc(C(N)=O)c2[nH]c(=O)n(-c3ccc(F)cc3)c2n1	none
COCC(=O)N1CCC(Oc2ccc(C(=O)N(C)C(C)c3ccon3)cc2)CC1 (stereo unspecified)	none
O=C(NNC(=O)c1cc2cc(OC(F)(F)F)ccc2[nH]1)c1ccc(Cl)cc1	NR3A LBD binder 14.4 (no result: dFosB activator)
Cn1c(C(=O)NCCCN2CCc3ccccc3C2)cc2c(=O)n(C)c3ccccc3c21	UBC13 inh 56
O=C(Nc1nc2c(ccc3ccccc32)s1)c1ccco1	NR3A LBD binder 15.6
COc1ccccc1OCCCOc1ccc([N+](=O)[O-])cc1Cl	none
O=C(C[C@H]1C[C@H](C(=O)N2CCCCC2)[C@@]2(CCc3ccccc3)c3[nH]c4ccc(Cl)cc4c3CCN2C1=O)NCCC1=CCCCC1	none (no result: UBC13 inh, NALP1 yeast inh)
C[C@@]12CCC=C[C@H]1[C@H](c1ccoc1)N(Cc1ccccc1)C2=O	NR3A LBD binder 12
COc1ccc(C(=O)NCc2nnc(SCC(=O)NCCc3ccccc3)o2)cc1	none
CC(C)(C)c1ccc(C(=O)CCC(=O)OCC(=O)NCCc2ccc(S(N)(=O)=O)cc2)cc1	none (no result: NALP1 yeast inh)
Cc1ccc(C(=O)Nc2ccc(N3CCCCC3)cc2)cc1	none (no result: NALP1 yeast inh)
O=C(Nc1cccc(C(F)(F)F)c1)Nc1ccc(N2CCCC2)c(S(=O)(=O)Nc2ccccc2Cl)c1	NR3A LBD binder 30
COC(=O)c1ccc2c(c1)C(C)(C)C(/C=C/c1ccc(OC)c(OC)c1OC)=[N+]2C	dFosB activator 18
S=c1[nH]nc(Cc2noc3ccccc23)n1-c1ccccc1	none
O=c1c2ccccc2nc(CSc2ncnc3nc[nH]c23)n1-c1cccc(C(F)(F)F)c1	none
O=C(Nc1ccc(-c2nc3c(ccc4ccccc43)o2)cc1)c1ccco1	NR3A LBD binder 35.0
Oc1c(C=Nc2ccc(Cl)cn2)sc2ccccc12	NR3A LBD binder 11.4
C=CCN1C(=O)C(CC(=O)Nc2ccc(OCC)cc2)N(Cc2ccccn2)C1=S (stereo unspecified)	none
COC(=O)NC(=S)Nc1ccc(Oc2ccc(Cl)cc2Cl)c(Cl)c1	NR3A LBD binder 16
Cc1oc2cc3oc(=O)c(CCC(=O)NCCN4CCOCC4)c(C)c3cc2c1C	none
CN(C)C(=O)Cn1cnc2c(cnn2-c2ccc(F)cc2)c1=O	none
COc1ccc(NC(=O)CC2C(=O)N(c3ccc(Cl)cc3)C(=S)N2CCc2ccccn2)cc1 (stereo unspecified)	none
CC(C)NC(=S)NC(c1ccccc1)(c1ccccc1)c1ccccc1	none
COc1ccc(C(=O)Oc2ccc(/C=N/NC(=O)c3ccccc3OC)cc2[N+](=O)[O-])cc1	none
CCOCCCNCc1cn(-c2ccc(F)cc2F)nc1-c1ccccc1C	NALP1 yeast inh 27
CS(=O)(=O)c1cnc2c(-c3ccc(F)cc3)cnn2c1N	NR3A LBD binder 36.9
O=C(CN1C(=O)/C(=C2\SC(=S)N(CCS(=O)(=O)O)C2=O)c2ccccc21)Nc1cccc(Br)c1	NR3A LBD binder 11.9 (no result: UBC13 inh)
CCOc1ccc(OCc2ccc(C(=O)N3N=C(C(F)F)CC3(O)C(F)F)o2)cc1 (stereo unspecified)	none
CC(=O)Nc1cccc(NC(=O)c2cccc(-c3ccc(O)cc3)c2)c1	NR3A LBD binder 10.1
CCOC(=O)Cn1c(=O)oc2cc(S(=O)(=O)NCCC(C)C)ccc21	NALP1 yeast inh 41
CC1CCN(C(c2cccs2)c2nnnn2Cc2ccccc2)CC1 (stereo unspecified)	none
CCOC(=O)C1=C(CC)OC(N)=C(C#N)C1c1ccsc1 (stereo unspecified)	none
CCCCc1c(O)nc(SCC(=O)O)[nH]c1=O	none
CC(C)(C)OC(=O)N1CCC[C@H]1C(=O)N/N=C/c1cccc2cccnc12	NR3A LBD binder 14
